Source: PubChem (several laboratories)
Mtb betalactam: beta-lactam sensitization of Mtb H37Rv, H37Rv; inhibition, % at 25 µM; 330,000 compounds, 0.27% hits; M. tuberculosis H37Rv growth with meropenem, percent inhibition; call rule not given here;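 note: growth measured after seven days incubation then overnight dye step; 0% = bacteria only wells and 100% = bacteria with antibiotic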
Rv3671c inh: Rv3671c serine protease inhibitors, primary screen, biochemical, fluorescence polarization, M. tuberculosis H37Rv; inhibition, % at 5.96 µM; 320,000 compounds, 0.048% hits;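 note: extracellular domain of Rv3671c used as enzyme; 0% = enzyme with DMSO and 100% = no enzyme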
Target sequence (P9WHR9 whole entry, looked up, the tested form may be a part): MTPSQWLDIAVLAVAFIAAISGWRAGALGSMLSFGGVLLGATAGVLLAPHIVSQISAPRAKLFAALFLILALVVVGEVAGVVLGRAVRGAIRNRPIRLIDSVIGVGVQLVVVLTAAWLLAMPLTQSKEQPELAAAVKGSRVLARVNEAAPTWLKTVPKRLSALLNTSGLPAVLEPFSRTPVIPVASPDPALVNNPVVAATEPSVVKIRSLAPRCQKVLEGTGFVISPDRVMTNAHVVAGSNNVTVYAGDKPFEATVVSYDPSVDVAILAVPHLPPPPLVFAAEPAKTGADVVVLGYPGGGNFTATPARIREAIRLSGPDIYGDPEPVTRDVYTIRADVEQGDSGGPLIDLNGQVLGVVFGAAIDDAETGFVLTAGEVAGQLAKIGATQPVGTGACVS
PfHsp40 rescue: rescue of yeast from PfHsp40 toxicity, primary screen, S. cerevisiae, ATP luminescence; S. cerevisiae expressing PfHsp40, growth rescue; growth rescue, % at 12.5 µM; 340,000 compounds, 0.68% hits; in the data active = growth rescue above about 28%, passing the limit was not always enough;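 note: yeast W303a lacking pdr1 and pdr3 grown in galactose medium; growth measured after three days at 30 °C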
FadD28 FP inh: inhibitors of FadD28 bisubstrate probe binding, primary screen, biochemical, fluorescence polarization, single point; Mycobacterium tuberculosis FadD28 fatty-acid-AMP ligase; inhibition, % at 12.5 µM; 360,000 compounds, 0.22% hits; AID 588549, 2011; in the data active = inhibition above about 8.5%, passing the limit was not always enough
Y pestis TopoI: Yersinia pestis topoisomerase I inhibitors, primary screen, biochemical, cleavage product accumulation, plate reader, single point; activity, % at 10 µM; DNA topoisomerase I (Yersinia pestis CO92); 360,000 compounds, 0.064% hits; Y. pestis Topo-I cleavage product accumulation; in the data active = activity above about 50%, passing the limit was not always enough
Mtb UGM inh: M. tuberculosis UGM enzyme inhibitors, primary screen, biochemical, fluorescence polarization, single point | inhibition, % at 10 µM | 320,000 compounds, 0.06% hits | purified UGM, fluorescence polarization probe displacement; in the data active = inhibition above about 10%, passing the limit was not always enough
Rv3671c cf: Rv3671c serine protease inhibitors, retest, confirmation, biochemical, fluorescence polarization, M. tuberculosis H37Rv. AID 2761, 2010. 140 compounds, 40% hits. shares compounds with Rv3671c inh. inhibition, % at 5.96 µM
Active calls of the source: *; ? = inconclusive; / = not tested or not shown. Sampled rows, rich in hits. Any-hit rate of the full collection: about 0.98%. Cut-off read from the data, not from the text of the source, unless noted: active = inhibition above about 38%; inactive = the rest.

SMILES	Mtb betalactam	Rv3671c inh	PfHsp40 rescue	FadD28 FP inh	Y pestis TopoI	Mtb UGM inh	others
COc1cccc(C(C)(O)c2nc(-c3ccc(C)c(C)c3)cs2)c1 (configuration not stated)	/	/	/	-1	17	/
CC(C)Oc1cc(F)ccc1-c1cc(C(=O)NC2CCCCC2)[nH]n1	/	/	/	-3	12	/
O=C(c1cccnc1)N(Cc1ccccc1)C(c1ccccc1)c1nc2ccccc2[nH]1 (configuration not stated)	/	/	/	-2	/	/
COc1cccc(/C=N/n2c(-c3ccco3)nc3ccccc3c2=O)c1OC	0	-14	2	-3	-7	11*
CCN(CC)c1ccc(/C=C/c2ccc3ccc(OC)cc3[n+]2CC)cc1	92	-77	321*	-3	-8	-2
COc1ccc(Br)cc1C1=CC(=O)C[C@H](c2ccc(F)cc2)C1	/	/	/	-3	42	/
Oc1ccc(/C=N/N=C(c2ccccc2)c2ccccc2)c(O)c1O	10	-11	20	6	-2	0
CCCCCCN1C[C@@H](n2cc(-c3ccc(F)cc3)nn2)[C@H](O)C[C@@H]1c1ccc(OC)cc1	/	/	/	-1	65*	/
COc1cc(NC(=O)NS(=O)(=O)c2ccc(C)cc2)cc(OC)c1	86	3	1	-3	0	-3
COC(=O)C1=C(c2ccc(-c3ccccc3)c(F)c2)C[C@@H]2CC[C@H]1N2C(=O)NCc1ccco1	3	-5	4	-2	56*	-2
O=C(NNc1ccc([N+](=O)[O-])cc1)c1ccccc1F	/	/	32*	-1	1	/
O=C(O)c1ccc2c(c1)C1C(Cl)C(Sc3ccccc3[N+](=O)[O-])CC1C(c1cccc([N+](=O)[O-])c1)N2 (configuration not stated)	/	/	3	43*	-4	/
Cn1c(/C(C#N)=C/c2ccc(-c3ccc(S(N)(=O)=O)cc3)o2)nc2ccccc21	-1	47*	1	11*	-8	7	Rv3671c cf=-4
CCNc1cc(O)ccc1C	-2	63*	77*	4	7	4	Rv3671c cf=11
Cc1ccc(-n2c(SCC(=O)Nc3ccc4c5c(cccc35)CC4)nc(O)cc2=O)cc1	3	45*	-1	-2	-3	2	Rv3671c cf=-8
COc1cccc(C(NC(C)=O)c2ccc3cccnc3c2O)c1 (configuration not stated)	3	3	?	-1	-1	-3
Cc1noc(C)c1NC(=O)N(C)C[C@@H]1OCc2cnnn2CCCC(=O)N([C@H](C)CO)C[C@@H]1C	/	/	/	1	0	/
Cc1cc(N)ccc1-n1c(C)ccc1C	3	83*	-2	4	8	2	Rv3671c cf=1
CCCOc1ccc(F)cc1-c1cc(C(=O)NCc2cc(OC)cc(OC)c2)[nH]n1	/	/	/	-7	20	/
Cn1cc(C(=O)N/N=C/C=C/c2ccccc2)ccc1=O	-1	3	51*	-2	-3	-1
C=C1c2cccc(O)c2C(O)=C2C(=O)[C@]3(O)C(O)=C(C(N)=O)C(=O)[C@@H](N(C)C)[C@@H]3[C@@H](O)[C@H]12	79	50*	10	4	-29	6	Rv3671c cf=3
CCc1nnc(NC(=O)c2cccc(S(=O)(=O)N3CCN(C)CC3)c2)s1	/	/	/	-3	-10	/
Cc1nc(N)sc1C(=O)N/N=C/c1c[nH]c2ccccc12	18	-4	-1	9.9*	0	0
CC(C)C(=O)Nc1cccc(COc2ccc(CN(Cc3ccccc3)C(=O)OC(C)(C)C)cc2)c1	/	/	-1	1	53*	/
CCCCCCCCCCCCCCCC[N+](C)(C)C	62	10	?	24*	-8	-3
CCCC(=O)Nc1nc2ccc(OC)cc2s1	4	3	-1	-2	1	-1
Oc1ccc(N=Nc2c(O)ccc3ccccc23)cc1	97	-3	5	1	-1	2
Nc1nnnn1-c1cccc([N+](=O)[O-])c1	/	/	0	-3	3	/
